Compound activity as filed in PubChem.
DAX1 inh-1: NR0B1 (DAX1) inhibition. P51843. HEK293 Gal4-DAX1 luciferase reporter, luminescence. inhibition, % at 6.75 µM. 340,000 tested, 0.99% active. AID 504766;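 active = inhibition above the mean over all tested compounds plus 3 SD, cut at about 4.2% in these data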;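 also: inhibition shows as a rise in luminescence from relieved DAX1 repression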
Target sequence (P51843 207-470 limits assumed): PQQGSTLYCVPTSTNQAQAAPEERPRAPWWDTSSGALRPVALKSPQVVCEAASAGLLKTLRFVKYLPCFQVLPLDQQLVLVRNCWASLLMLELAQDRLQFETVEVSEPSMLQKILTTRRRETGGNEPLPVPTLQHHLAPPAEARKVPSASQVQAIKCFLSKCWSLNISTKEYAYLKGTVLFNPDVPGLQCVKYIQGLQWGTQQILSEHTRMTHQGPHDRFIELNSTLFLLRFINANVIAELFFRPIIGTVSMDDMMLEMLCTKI
hgDAF-12 ag: activates the H. glycines DAF-12 receptor ligand-binding domain. HEK293 GAL4-hgDAF12 UAS-luciferase reporter, agonist luminescence; normalized to butyrate control. activation, % at 6.8 µM. 370,000 tested, 1.8% active. AID 687014;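 active = activation above a cutoff set at the mean of all screened compounds plus 3 SD, cut at about 10% in these data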
hcDAF-12 act: activates DAF-12 receptor from parasite H. contortus; activation, % at 6.8 µM; HEK293 hcDAF-12 lit1-tk-luc reporter, luminescence; 0% DMSO, 100% Δ7-dafachronic acid; 370,000 tested, 1.4% active; AID 652067;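 active = activation above the mean of all tested compounds plus 3 SD, cut at about 5.5% in these data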
ssDAF12 agonist: activates DAF-12 receptor from parasite S. stercoralis | activation, % at 6.8 µM | HEK293 ssDAF-12/GRIP1 lit1-tk-luc reporter, luminescence; % of 3 µM dafachronic acid response | 370,000 tested, 1% active | AID 652126;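 active = activation above the mean over all tested compounds plus 3 SD, cut at about 0.9% in these data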
DAX1 inh-2: blocks DAX1 repression of SF-1 activated StAR promoter; 370,000 tested, 1.1% active; inhibition, % at 6.8 µM; HEK293T StAR-luciferase reporter, SF-1/DAX-1 repression relief; AID 652010;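 active = inhibition above the mean over all tested compounds plus 3 SD, cut at about 3.6% in these data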;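 also: higher inhibition means more luminescence from relief of DAX-1 repression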
Large screens that a line does not name were inactive. The list is not random: actives were taken first. Their share in the collection is about 4.1%.

COc1cccc(-c2cc(C(=O)N3CCN(c4ccc(F)cc4)CC3)no2)c1	none
COc1cccc(C2CC(c3ccc(C)cc3)n3nc(N)nc3N2)c1 (stereo not given)	none
CCNc1nc(Cl)nc(NCCOc2ccc(C)cc2)n1	none
O=C(O)c1c(Cl)nc2ccccn12	none
Cc1cc(C)cc(-n2ncc3c2CCCC3NC(=O)c2csnn2)c1 (stereo not given)	DAX1 inh-2 4.5
Cc1cc2c(cc1C)-n1nnnc1C(N1CCN(c3ccccn3)CC1)C(c1ccc3c(c1)OCO3)=N2 (stereo not given)	hcDAF-12 act 6.3 (no result: DAX1 inh-1)
N#CC1(NC(=O)CSc2nc3ccccc3o2)CCCCC1	DAX1 inh-1 4.9
O=C(NCCc1ccc(Cl)cc1)c1ccc2c(c1)OCCO2	hgDAF-12 ag 11
COc1ccc(Cl)cc1C(=O)Nc1ccc(NC(C)=O)cc1	none
C(=N\Nc1nc(-c2ccccc2)cs1)/c1ccco1	hgDAF-12 ag 13
O=C(CN1C(=O)C2CC=CCC2C1=O)Nc1nc2ccccc2[nH]1 (stereo not given)	DAX1 inh-1 5.4
O=C1CC(=O)N(c2cccc(F)c2)N1	DAX1 inh-1 6.0
Cc1ccc([N+](=O)[O-])cc1NC(=O)C1CCN(S(C)(=O)=O)CC1	none
O=C(CCc1ccccc1)NC(=S)Nc1cccc(C(=O)O)c1	DAX1 inh-2 4.0
Cc1cc(C(=O)Nc2cc(C(C)(C)C)on2)c(C)o1	DAX1 inh-1 6.3
CCN(CC)C(=O)c1oc(=O)c2ccccc2c1-c1ccc(C)cc1	none (no result: DAX1 inh-1)
COP1(=O)CCOCC[C@H](CC(C)C)NC(=O)[C@H](CC(C)C)N1 (stereo not given in full)	none (no result: DAX1 inh-1, DAX1 inh-2)
CCCCN1CC[C@H](C)Oc2cc(Br)ccc2S1(=O)=O	none (no result: DAX1 inh-1)
O=[N+]([O-])c1ccc(/C=C/c2ccc3cccc([N+](=O)[O-])c3n2)cc1	none
CN(C)c1ccc(C(O)Cc2nc3ccccc3n2C)cc1 (stereo not given)	hcDAF-12 act 5.6
CC(C)(C)C1=Nn2c(nnc2-c2ccc(C(C)(C)C)cc2)SC1	none (no result: DAX1 inh-1)
CC(Cc1ccco1)NC(=O)c1cccc(S(=O)(=O)N(C)C)c1 (stereo not given)	hgDAF-12 ag 12
CNC(=O)CC1C(=O)N(Cc2ccccc2)C(=S)N1NC(=O)c1cccc(F)c1 (stereo not given)	ssDAF12 agonist 1.2
Cc1ccccc1NC(=O)CSc1nc2ccccc2o1	hgDAF-12 ag 11
O=C(N[C@H](C(=O)N1CCC[C@H]1C(=O)NC1CCCC1)C1CCCCC1)c1ccc(Cl)cc1Cl	none (no result: DAX1 inh-1)
O=C(O)c1ccc(Oc2nc3ccccc3s2)cc1	ssDAF12 agonist 1.2
COC(=O)[C@]12C[C@H](CC(=O)NCCCN3CCCC3=O)C(=O)N(Cc3ccco3)C1=C[C@H](COCc1ccccc1)O[C@@H]2C	none (no result: DAX1 inh-1)
O=C(CC1CCCC1)Nc1ccc2c(c1)CCC2	hgDAF-12 ag 12
O=c1[nH]c(-c2ccc3c(c2)OCO3)nc2c1sc(=S)n2-c1ccccc1	ssDAF12 agonist 1.0
CCCCCn1nnnc1C1(C)CSCC(=O)N1Cc1ccco1 (stereo not given)	none (no result: DAX1 inh-1)
O=C(NCCc1ccc2c(c1)OCCO2)c1ccccc1F	hgDAF-12 ag 12.2
CCOC(=O)C1CCCN(C(=O)c2ccc(-c3ccccc3Cl)o2)C1 (stereo not given)	DAX1 inh-2 4.3
CC1(C)CC(=O)c2sc(NC(=O)C(C)(C)C)nc2C1	ssDAF12 agonist 1.5
Cc1ccc(C2CCN(C(=S)NC(C)(C)C)C2)cc1 (stereo not given)	DAX1 inh-1 5.6
C=CCNC(=S)Nc1sc2c(c1C(=O)OCC)CCN(C(=O)OCC)C2	none
O=Nc1ccc(Br)cn1	none (no result: DAX1 inh-1)
COc1cc(C(C)=O)ccc1OCc1cc(C(=O)N(C)CCC2CCCCO2)no1 (stereo not given)	ssDAF12 agonist 1.1
COc1ccccc1CNC(=O)CSc1ccccc1	hgDAF-12 ag 11
C=C(C)C#CCNCc1ccccc1	none (no result: DAX1 inh-1)
CCOc1ccc(OCC(=O)Nc2nccs2)cc1	none (no result: hgDAF-12 ag, hcDAF-12 act, ssDAF12 agonist, DAX1 inh-2)
CCN1CCN(c2ccc(NC(=O)c3ccc(Br)o3)cc2)CC1	hgDAF-12 ag 11, ssDAF12 agonist 1.1, DAX1 inh-2 3.7
CCOc1ccc(-n2c(=O)[nH]c3sc4c(c3c2=O)CCCC4)cc1	DAX1 inh-1 7.8
C=CCN=C1NC(CCc2ccccc2)C(C(=O)OC)=C(C)N1Cc1cccc(C(F)(F)F)c1 (stereo not given)	ssDAF12 agonist 1.5 (no result: DAX1 inh-1)
O=C(N/N=C/c1c[nH]c2ccccc12)c1ccn(Cc2ccc(Cl)cc2Cl)n1	none
CSc1sc(C(=O)NN)c2c1C1(CCC2)SCCS1	DAX1 inh-1 5.8
CCOC(=O)[C@@]12CCCC3=C1N(CCC3)C(=O)[C@H]2CC(=O)NCC1CCCCC1	none (no result: DAX1 inh-1)
COC(=O)[C@]12C[C@H](CC(=O)N3CCCCC3)C(=O)N(CCC3=CCCCC3)C1=C[C@H](C(C)C)O[C@@H]2C1CC1	none (no result: DAX1 inh-1)
O=C(CSc1nnc(SCc2ccccc2Cl)s1)N/N=C/c1c[nH]c2ccccc12	hcDAF-12 act 6.4
COCCn1c(SCC(=O)N2CCCC2)nc2c([nH]c3ccccc32)c1=O	none
COc1ccc(N/C=C\C(=O)c2ccc3ccccc3c2)cc1	none
O=C(NC1=NCCS1)c1cccc(Br)c1	DAX1 inh-1 7.7, hgDAF-12 ag 11
Cc1nn(-c2ccccc2)c2sc(C(=O)NNC(=O)COc3ccccc3)cc12	ssDAF12 agonist 1.6
CN(CC(=O)N1CCN(c2ncccn2)CC1)S(=O)(=O)c1ccc(Cl)cc1	ssDAF12 agonist 2.2
Cc1cccc(N=c2oc3cc(O)ccc3cc2C(N)=O)c1	hgDAF-12 ag 12.0
CC(=O)/C(N=Nc1ccc(C(=O)O)cc1[N+](=O)[O-])=C(\C)O	none
Clc1cccc(CN2CCN(c3ncc(Cc4ccccc4)cn3)CC2)c1Cl	none (no result: DAX1 inh-1)
C#CCOC(=O)C[N+](C)(C)C/C=C/c1ccccc1	none
CCSc1nsc(NC(=O)Nc2ccccc2Cl)n1	hgDAF-12 ag 11
O=C(Nc1nc2ccccc2[nH]1)c1ccc(Cl)cc1	hcDAF-12 act 5.8
O=C(N/N=C/c1cccnc1)c1cccc(Cl)c1	none
C=CCO[C@H]1CN(C(=O)OC)[C@@H](c2ccccc2Br)C[C@H]1OCC=C	none (no result: DAX1 inh-1)
O=C(CCc1ccccc1)N[C@H]1[C@@H](OC(=O)C2CC2)CCC[C@@]12C(=O)N(Cc1ccccc1)c1ccccc12	none (no result: DAX1 inh-1)
COc1ccccc1CNC(=O)CN1C(=O)c2ccccc2S1(=O)=O	DAX1 inh-1 4.5
CCOC(=O)C/C(C)=N\Nc1nc(-c2ccccc2)cs1	ssDAF12 agonist 1.7
C[C@@H]1CN(c2ccc(N3CCNC[C@H]3C)cc2C#N)C[C@H](C)O1	none (no result: DAX1 inh-1)
CC(=O)NCCN=C(C)c1sc2ccccc2c1O	none
N#Cc1ccc(/C=C\c2nccc3c2[nH]c2ccccc23)cc1	none
O=C(Nc1ccc(-c2nc3ccccc3s2)c(O)c1)C1=COCCO1	DAX1 inh-1 4.9
CC(=O)c1ccc(-n2ccnc2)cc1	none
O=C(Nc1ccccc1)c1ccc(-c2ccc([N+](=O)[O-])cc2)o1	none
